Data as given in PubChem BioAssay (NCATS).
Calls of active or inactive are those of the source. Entries that show only a call come without a potency. Unless noted, the call rests on the fitted dose curve; in most records, active means well fitted inhibition curve with a large enough effect; inconclusive means small, poorly fitted or top-dose-only effect; inactive means no such curve, though single readings can be large or run the other way. Residues, ends and D or L forms follow the SMILES beside them. *: point of attachment. Cbz = O=C(OCc1ccccc1)*

Experiments:
[1] = target: Pyruvate kinase (Leishmania mexicana) (UniProt Q27686); assay: qHTS Validation Assay for Inhibitors of Leishmania Mexicana Pyruvate Kinase (AID 945)
Method in brief: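 An endpoint luciferase assay: 0.2 nM LmPYK E451W turns over 0.5 mM PEP with 0.1 mM ADP for 1 h at room temperature, pH 7.2, before PKLight addition. Values are normalized to DMSO-only wells.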

[2] = target: Pyruvate kinase PKM (Homo sapiens) (UniProt P14618); assay: qHTS Assay for Activators of Human Muscle Pyruvate Kinase (AID 954; active means well fitted curve in the direction sought with a large enough effect, not every such curve was filed as active)
Method in brief: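 A coupled luminescent readout tracked ATP made from ADP by purified PKM2. Final conditions included 0.1 nM enzyme, PEP and ADP at 0.5 and 0.1 mM, pH 7.2 imidazole buffer with BSA, and a one-hour room-temperature reaction.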

Sequence of Pyruvate kinase (Leishmania mexicana) (Q27686 2-499 E452W): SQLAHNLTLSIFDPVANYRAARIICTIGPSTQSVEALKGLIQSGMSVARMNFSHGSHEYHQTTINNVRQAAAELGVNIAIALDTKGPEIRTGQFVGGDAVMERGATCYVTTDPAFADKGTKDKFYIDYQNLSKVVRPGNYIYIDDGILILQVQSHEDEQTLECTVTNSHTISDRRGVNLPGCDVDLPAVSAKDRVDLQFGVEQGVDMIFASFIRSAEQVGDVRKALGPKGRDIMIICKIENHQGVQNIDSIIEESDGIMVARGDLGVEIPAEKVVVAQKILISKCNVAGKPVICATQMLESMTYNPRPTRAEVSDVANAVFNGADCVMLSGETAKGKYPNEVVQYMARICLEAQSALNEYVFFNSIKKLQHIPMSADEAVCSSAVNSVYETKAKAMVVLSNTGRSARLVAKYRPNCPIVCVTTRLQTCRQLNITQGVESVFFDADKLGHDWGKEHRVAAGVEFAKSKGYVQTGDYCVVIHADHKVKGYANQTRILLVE
Sequence of Pyruvate kinase PKM (Homo sapiens) (P14618 whole entry, looked up): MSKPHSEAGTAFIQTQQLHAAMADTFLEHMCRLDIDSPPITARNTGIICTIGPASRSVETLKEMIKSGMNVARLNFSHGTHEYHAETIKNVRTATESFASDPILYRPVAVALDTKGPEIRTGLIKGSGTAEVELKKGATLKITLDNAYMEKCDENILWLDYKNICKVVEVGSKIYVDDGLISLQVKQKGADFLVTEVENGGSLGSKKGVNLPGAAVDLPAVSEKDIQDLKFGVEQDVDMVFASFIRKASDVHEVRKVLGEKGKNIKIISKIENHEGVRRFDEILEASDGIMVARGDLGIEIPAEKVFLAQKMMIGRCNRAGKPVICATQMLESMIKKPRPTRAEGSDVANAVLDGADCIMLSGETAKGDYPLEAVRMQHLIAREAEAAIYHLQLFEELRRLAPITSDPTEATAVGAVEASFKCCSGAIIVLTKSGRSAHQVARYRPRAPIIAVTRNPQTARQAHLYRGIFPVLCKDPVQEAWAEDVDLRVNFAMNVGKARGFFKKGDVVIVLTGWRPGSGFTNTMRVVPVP

Row | SMILES | Potency [1] | outcome [2]
1 | CCC(=O)N1CCN(C(=O)c2ccccc2)CC1 | inactive | inactive
2 | O=c1[nH]ccc2c(O)cccc12 | inactive | inactive
3 | [Li+] | inactive | inactive
4 | O=c1cc(-c2ccccc2)[nH]c2nc(Cl)ccc12 | inactive | inactive
5 | NCCCCN | inactive | inactive
6 | Fc1ccc(CN(C2=NCCN2)c2c(Cl)cccc2Cl)cc1 | inactive | inactive
7 | N[C@H](C(=O)O)[C@H](O)C(=O)O | inactive | inactive
8 | Nc1nc2ccc(Cl)cc2c2nc(-c3ccco3)nn12 | inactive | inactive
9 | c1ccc2c(c1)CC(N1CCN(c3cccc4c3OCCO4)CC1)C2 | inactive | inactive
10 | O=c1[nH]c(=O)c2nc3ccccc3nc2[nH]1 | inactive | inactive
11 | O=C1NC(=O)c2cc(Nc3ccccc3)c(Nc3ccccc3)cc21 | inactive | inactive
12 | COC(=O)[C@H](NC(=O)c1cc(-c2ccccc2)nc2ccccc12)c1ccccc1 | inactive | inactive
13 | c1ccc(CN2CCC3(CCCc4ccccc43)CC2)cc1 | inactive | inactive
14 | Cn1ccnc1 | inactive | inactive
15 | Cc1ccc([N+](=O)[O-])cc1S(=O)(=O)N(C)C | inactive | inactive
16 | O=S(=O)(c1cccc2c(Cl)cccc12)N1CCCNCC1 | inactive | inactive
17 | CCCCCCCCCCCCCCC[C@H](O)[C@H](N)CO | inactive | inactive
18 | O=C(O)c1ccccc1Nc1cccc(OCc2ccc3ccccc3n2)c1 | inactive | inactive
19 | COc1cc(CC(=O)O)ccc1O | inactive | inactive
20 | Cc1cccc(C(=O)NCN2CCN(c3ccccc3C#N)CC2)c1 | inactive | inactive
21 | N[C@H](C(=O)O)c1cc(O)cc(O)c1 | inactive | inactive
22 | O=[N+]([O-])c1cccc2cn[nH]c12 | inactive | inactive
23 | O=C1Nc2ccc(I)cc2/C1=C/c1cc(Br)c(O)c(Br)c1 | inactive | inactive

Row | SMILES | Potency [1] | outcome [2]
24 | O=C(O)c1cc2cc(F)ccc2[nH]1 | inactive | inactive
25 | O=C(O)C1=CCNCC1 | inactive | inactive
26 | CC[N+](CC)(CC)CC(=O)Nc1c(C)cccc1C | inactive | inactive
27 | CCN(CC)CCOC(=O)c1cc(Cl)c(N)cc1OC | inactive | inactive
28 | CCCn1c(=O)c2[nH]c(C3CCCC3)nc2n(CCC)c1=O | inactive | inactive
29 | O=C(O)C1=CCCNC1 | inactive | inactive
30 | NC1(C(=O)O)CCCCC1 | inactive | inactive
31 | COc1ccccc1N1CCN(CCN(C(=O)c2ccc(F)cc2)c2ccccn2)CC1 | inactive | inactive
32 | CCCCCCCC/C=C\CCCCCCCC(=O)NCCc1ccc(O)c(O)c1 | inactive | inactive
33 | O=c1oc(Cl)c(Cl)c2ccccc12 | inactive | inactive
34 | CC(C)[C@H](NC(=O)OCc1ccccc1)C(=O)N[C@H](C=O)Cc1ccccc1 (Cbz-Val-Phe-aldehyde) | inactive | inactive
35 | Nc1ccc2c3c(cccc13)C(=O)NC2=O | inactive | inactive
36 | CC(=O)NCCc1c[nH]c2ccc(O)cc12 | inactive | inactive
37 | CCCCCCN(CCCCCC)C(=O)Cc1c(-c2ccc(F)cc2)[nH]c2ccccc12 | inactive | inactive
38 | C/C(=C\c1ccc(C(=O)O)cc1)c1ccc2c(c1)C(C)(C)CCC2(C)C | inactive | inactive
39 | CCCn1c(=O)c2[nH]c(-c3ccc(S(=O)(=O)O)cc3)nc2n(CCC)c1=O | inactive | inactive
40 | CC(=O)NNC(=O)N1Cc2ccccc2Oc2ccc(Cl)cc21 | inactive | inactive
41 | NC/C=C\C(=O)O | inactive | inactive
42 | Cn1c(=O)[nH]c2ncn(C)c2c1=O | inactive | inactive
43 | O=[N+]([O-])c1cccc2c(Br)[nH]nc12 | inactive | inactive
44 | CC[C@H](NC(=O)c1c(C)c(-c2ccccc2)nc2ccccc12)c1ccccc1 | inactive | inactive
45 | OC1(c2ccc(Cl)cc2)CCN(Cc2c[nH]c3ccccc23)CC1 | inactive | inactive
46 | N[C@@H](CS(=O)O)C(=O)O | inactive | inactive
